SMILES strings stand for the structures. Screen size: about 16,000 compounds; about 5,700 (36%) were called active. Roughly 24% stayed inconclusive and do not appear here. Some of the results follow. Unmarked numbers belong to inactive results. Calls come from the whole dose curve; as a rule, active = well fitted curve in the direction sought with a large enough effect; inconclusive = small, poorly fitted or top-dose-only effect, or effect the other way; inactive = no such curve, though single readings can be large or run the other way.
% is set by controls: 0 for no effect and ±100 for the full control effect.

The assay deals with Cytochrome P450 1A2 (Homo sapiens) (UniProt P05177). The experiment in a line: Cytochrome panel assay with activity outcomes. The following applies: recombinant CYP, pro-luciferin dealkylation, luminescence, p450-cyp1a2; series mostly up to 57.1 µM.
Cytochrome P450 1A2 (Homo sapiens), sequence (P05177 whole entry, looked up): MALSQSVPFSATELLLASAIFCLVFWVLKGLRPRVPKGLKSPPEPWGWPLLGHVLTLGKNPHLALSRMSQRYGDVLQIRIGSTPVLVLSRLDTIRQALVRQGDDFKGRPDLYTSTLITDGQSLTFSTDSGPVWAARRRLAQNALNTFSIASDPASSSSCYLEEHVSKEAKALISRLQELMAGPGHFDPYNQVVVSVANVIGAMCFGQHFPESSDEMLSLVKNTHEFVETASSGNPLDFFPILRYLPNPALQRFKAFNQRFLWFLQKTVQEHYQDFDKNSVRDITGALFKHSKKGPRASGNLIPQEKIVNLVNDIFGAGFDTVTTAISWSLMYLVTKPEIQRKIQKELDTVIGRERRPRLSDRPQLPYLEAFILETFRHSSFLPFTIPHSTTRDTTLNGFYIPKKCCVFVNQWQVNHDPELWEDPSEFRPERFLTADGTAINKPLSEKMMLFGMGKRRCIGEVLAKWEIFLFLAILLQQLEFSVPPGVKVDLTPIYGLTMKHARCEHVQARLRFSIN
Turning to `CCOC(=O)c1sc2nc3c(cc2c1N)COC(C(C)C)C3` (configuration not stated), the AC50 – broadly, the midpoint of the concentration-response curve, whichever way the signal moves – is “inactive”.

`Cc1nc2ccccn2c1/C(O)=C1\C(=O)C(=O)N(CCCn2ccnc2)C1c1ccncc1` (configuration not stated): the AC50 entry is “inactive”.

In the case of `CCC(=S)/C=C1\Sc2ccc3ccccc3c2N1CCCS(=O)(=O)O`, the AC50 result is “inactive”.

On to `N#Cc1c(-c2ccccc2)ccnc1Oc1ccccc1`, for which the half-maximal activity concentration (AC50) is 1.12 µM (active).

In the case of `CCOC(=O)c1c(C)c(C)n2c1NC(=O)C2`, the half-maximal activity concentration (AC50) was 2 µM (active).

Take `COc1ccc(NC(=O)CCSc2cc(C)c3ccccc3n2)cc1`: the AC50 is 7.08 µM (active).

For the compound `Cc1ccc(N=C/C(C(=O)C(F)(F)F)=C(\O)c2cccs2)cc1`, the AC50 is 12.6 µM (active).

With `CC(=O)OC[C@@H]1O[C@@H](O/N=C2/C[C@@H](O)[C@@H](O)[C@@H]3[C@H]4C(=O)N(c5ccc(F)cc5F)C(=O)[C@@H]4CC[C@@H]23)[C@H](OC(C)=O)[C@H](OC(C)=O)[C@@H]1OC(C)=O`, the activity, negative = inhibition was 2.88% [at 11.4 µM].

In the case of `Cc1ccc(C(=O)O)cc1N1C(=O)c2cccc3cc(Br)cc(c23)C1=O`, the AC50 entry is “inactive”.

For the compound `O=C(O)C[C@H](S)C(=O)O`, the activity, negative = inhibition is -2.96% [at 11.4 µM].

In the case of `CCOC(=O)c1sc(N(Cc2ccccc2)C(=O)CN2C(=O)CN(C)C2=O)nc1C`, the concentration at half-maximal activity (AC50) was 20 µM (active).

With `C#CCCCO/N=C1/C[C@@H](O)[C@@H](O)[C@@H]2[C@@H]3C(=O)N([C@@H](C)c4ccccc4)C(=O)[C@H]3CC[C@H]12`, the activity, negative = inhibition was 0.735% [at 11.4 µM].

In the case of `COC(=O)[C@@H]1C[C@H]1[C@@H](NC(=O)c1cnccn1)c1ccccc1`, the half-maximal activity concentration (AC50) was 12.6 µM (active).

Turning to `CN(C)c1ccc(-c2ccc3ncnc(-n4ccnc4)c3c2)cc1`, the AC50 was 0.316 µM (active).

For `CSc1nc(-c2ccc(C)cc2)nc(C(Cl)Cl)n1`, the concentration at half-maximal activity (AC50) is 1.41 µM (active).

Regarding `CCOc1cc(/C=C2/C(=N)N3C=CSC3=NC2=O)ccc1OCCCOc1ccccc1C`, the AC50 entry is “inactive”.

With `O=C1C2=C(NC(=S)NC2c2ccc(Cl)cc2)NC(c2ccc(Cl)cc2)N1c1ccc(Cl)cc1` (configuration not stated), the half-maximal activity concentration (AC50) was 12.6 µM (active).

Turning to `CN(C)c1ncc2ncc(=O)n(CCC#N)c2n1`, the AC50 was 12.6 µM (active).

On to `O=C(NCc1ccc(F)cc1)C(c1ccncc1)N(C(=O)c1csnn1)C1CC1` (configuration not stated), for which the AC50 result was “inactive”.

Turning to `CN(C)CCNc1ccccn1`, the activity, negative = inhibition was -5.87% [at 11.4 µM].

For `C/C=C\C(=O)N(CC)c1ccccc1C`, the AC50 result was “inactive”.

With `COCCNc1ccnc(-c2ccccc2CN(C)C)n1`, the AC50 was 5.01 µM (active).

For the compound `O=C(CCc1ccc(O)cc1)c1c(O)cc(O)cc1O`, the AC50 was 6.31 µM (active).

Take `O=C(Nc1ccc2c(c1)nc1n2CCN(C2CCCCC2)C1)NC1CCCCC1`: the AC50 entry is “inactive”.

On to `Cn1ccnc1C[C@@](C)(O)c1ccccc1`, for which the activity, negative = inhibition was -14.2% [at 11.4 µM].

Turning to `Cc1cccc(NC(=O)CCCN2C(=O)c3cccc4cccc(c34)C2=O)c1`, the AC50 is 6.31 µM (active).

`O=C(O)Cc1c[nH]c2ccc(O)cc12`: the AC50 entry was “inactive”.

Take `CNc1ncnc2c1ncn2[C@@H]1O[C@@H](CO)[C@H](O)[C@@H]1O`: the AC50 result is “inactive”.

With `COc1cc(CNCc2cccs2)ccc1OCC(=O)NC(C)(C)C`, the AC50 is 3.16 µM (active).

For `C[N+](C)(C)c1nc(N)nc2c1ncn2[C@H]1O[C@@H](CO)[C@@H](O)[C@H]1O`, the activity, negative = inhibition was -4.9% [at 2.29 µM].

Regarding `O=C(Nc1cccc(OC(=O)c2ccco2)c1)c1ccco1`, the AC50 is 22.4 µM (active).

On to `CC(C)C(=O)NC(=S)Nc1ccccc1C(=O)Nc1ccccc1`, for which the concentration at half-maximal activity (AC50) is 6.31 µM (active).

In the case of `C[C@@]12C=CC(=O)C=C1CC[C@@H]1[C@@H]2[C@H](O)C[C@]2(C)[C@@H]1CC[C@]2(O)C(=O)CO`, the AC50 result is “inactive”.

As for `O=C(Nc1ccccc1)N1CCCC(c2nc(-c3ccc(F)cc3)no2)C1` (configuration not stated), the concentration at half-maximal activity (AC50) is 25.1 µM (active).

Regarding `CC(C)c1ccc(N(C(=O)C(F)(F)F)C(C(=O)NC2CCCCC2)c2ccncc2)cc1` (configuration not stated), the AC50 result is “inactive”.

Turning to `CC(=O)O[C@@H](C)C[N+](C)(C)C`, the AC50 result is “inactive”.

In the case of `CN(C)C(N)=NCCC[C@H](N)C(=O)O`, the AC50 result is “inactive”.

Consider `Cn1c(=O)c(-c2ccc(Cl)cc2)nc2cnc(N3CCOCC3)nc21`, for which the AC50 is 2.51 µM (active).

On to `c1ccc(C[n+]2cccc(-c3cc4ccccc4[nH]3)c2)cc1`, for which the concentration at half-maximal activity (AC50) is 1.26 µM (active).

`CCN1C(=O)[C@H]2[C@H]3[C@H](O)[C@H](O)C/C(=N/NC(=O)OCc4ccccc4)[C@H]3CC[C@@H]2C1=O`: the activity, negative = inhibition is -7.29% [at 11.4 µM].

Take `Cn1c(=O)c2[nH]c(-c3ccc(S(=O)(=O)O)cc3)nc2n(C)c1=O`: the AC50 result is “inactive”.

For the compound `CC(/C=C/c1ccco1)=N/NC(=O)c1ccccc1Cl`, the AC50 is 17.8 µM (active).

Take `Cn1cc(-c2nc3cnc(N4CCNCC4)nc3n(-c3ccccc3)c2=O)c2ccccc21`: the AC50 is 15.8 µM (active).

Regarding `Cc1nn(S(=O)(=O)c2cccs2)c(C)c1Sc1ccc([N+](=O)[O-])cc1`, the AC50 entry is “inactive”.

Take `CN(C)C[C@H]1CCC[C@@H](CN(C)C)C1=O`: the activity, negative = inhibition is -12.2% [at 11.4 µM].

With `COc1ccc(C2C(C(=O)N3CCN(C)CC3)c3ccccc3C(=O)N2C2CCCCC2)cc1` (configuration not stated), the AC50 result was “inactive”.

`O=C(O)c1cccnc1Nc1cccc(C(F)(F)F)c1`: the concentration at half-maximal activity (AC50) was 5.01 µM (active).

Consider `Cn1c(=O)c(-c2ccc(F)cc2)nc2cnc(N3CCOCC3)nc21`, for which the concentration at half-maximal activity (AC50) was 2.51 µM (active).

Turning to `CC(=O)OC[C@@H]1O[C@H](C/C=N\O[C@@H]2O[C@H](COC(C)=O)[C@@H](OC(C)=O)[C@H](OC(C)=O)[C@H]2OC(C)=O)C=C[C@@H]1OC(C)=O`, the activity, negative = inhibition was -3.65% [at 11.4 µM].

For `COC(=O)[C@@]1(Cc2ccccc2)[C@H]2c3cc(C(=O)N4CCCC4)n(Cc4ccc(S(C)(=O)=O)cc4)c3C[C@H]2CN1C(=O)c1ccccc1`, the AC50 result is “inactive”.

Take `Cc1c(Cl)cccc1NC(=O)CN1CCC(C(O)(c2ccccc2)c2ccccc2)CC1`: the AC50 entry is “inactive”.

Consider `CO[C@@H]1COC(=O)[C@H]2CCCN2C(=O)C/C=C\[C@@H](C)[C@H](OC)COC(=O)[C@H]2CCCN2C(=O)C/C=C\[C@H]1C`, for which the activity, negative = inhibition was -18.1% [at 11.4 µM].

Turning to `Cc1ccccc1CSc1nsc(N)n1`, the concentration at half-maximal activity (AC50) is 14.1 µM (active).

`Cc1nc(SCc2cccc(Oc3ccccc3)c2)n[nH]1`: the concentration at half-maximal activity (AC50) was 17.8 µM (active).

Turning to `c1csc(CNc2ccnc(-c3ccc4c(c3)OCO4)n2)c1`, the AC50 is 0.316 µM (active).

With `OC[C@@H]1NC[C@@H](O)[C@H]1O`, the AC50 entry was “inactive”.

In the case of `CCC(C)NC(=O)CCS(=O)(=O)c1ccc(Br)s1` (configuration not stated), the AC50 entry was “inactive”.

These data come from PubChem BioAssay AID1851 (National Center for Advancing Translational Sciences (NCATS), 2009).
